This is a sample that favours compounds with a hit; in the whole collection about 6% have one here.
D1 potentiator: human D1 dopamine receptor positive modulation; AID 504651; 0.036% of 360,000 active; potentiation, % at 10 µM; HEK293 TREx D1 cells, calcium flux, dopamine EC20 potentiation; in the data active = potentiation above about 30%
D1 agonist: human D1 receptor agonism. P21728. HEK293 T-REx D1 cells, calcium flux, agonist mode. activation, % at 2 µM. 1% of 360,000 active. AID 504660; in the data active = activation above about 30%
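Agonism was scored from calcium flux recorded over 180 s (1 read/s) after pintool compound addition, following a 10-cycle baseline. Cells were inducible force-coupled HEK293 TREx D1, plated overnight at 30 C and loaded with no-wash calcium dye.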
DRD3 agonist: agonists of human D3 dopamine receptor | 0.58% of 410,000 active | P35462 | max activation, % | D3R DiscoveRx beta-arrestin cells, luminescence, 90 min | AID 652048; in the data active = max activation above about 30%
Target sequence (P35462 whole entry, looked up): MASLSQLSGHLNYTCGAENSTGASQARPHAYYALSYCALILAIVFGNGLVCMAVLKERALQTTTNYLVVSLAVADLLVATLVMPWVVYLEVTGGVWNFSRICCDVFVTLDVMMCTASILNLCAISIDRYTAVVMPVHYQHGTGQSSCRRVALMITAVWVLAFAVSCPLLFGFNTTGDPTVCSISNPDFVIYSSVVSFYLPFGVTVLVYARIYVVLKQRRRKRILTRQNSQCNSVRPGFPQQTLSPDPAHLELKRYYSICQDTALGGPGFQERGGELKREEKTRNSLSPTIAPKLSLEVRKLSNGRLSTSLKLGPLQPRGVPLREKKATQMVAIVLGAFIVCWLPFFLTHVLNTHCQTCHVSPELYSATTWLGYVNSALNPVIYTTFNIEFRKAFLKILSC
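Agonist mode: compounds and dopamine controls were applied to plated cells for 90 min at 37 degrees C after an overnight attachment at 1500 cells/well. Luminescent read-out followed 30 - 60 minutes at room temperature with DiscoveRx detection reagent.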
D1 antag: antagonists of human D1 dopamine receptor | HEK293 TREx D1 cells, calcium flux, dopamine EC80; hits give low values | 3.2% of 360,000 active | P21728 | activity change, negative = inhibition, % at 10 µM; in the data active = activity change below about -30%
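Tetracycline-induced HEK293 T-REx cells with force-coupled D1 receptor were loaded with a no-wash calcium dye. Compound was added after a 10 s baseline and read kinetically for 180 s; EC80 dopamine was then added and calcium flux followed another 180 s.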
D3 antag: antagonists of human D3 dopamine receptor | P35462 | D3R cells, DiscoveRx beta-arrestin luminescence, antagonist mode; hits give low values | max response, negative = inhibition, % | 2.5% of 360,000 active | AID 652054; in the data active = max response below about -50%; inconclusive = no clear call, values can overlap the other calls
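Cells expressing the human receptor were seeded at 1500 cells/well, incubated overnight at 37 degrees C in 5% CO2, then exposed to library compounds with dopamine controls for 90 minutes at 37 degrees C before luminescent detection.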
Large screens that a line does not name were inactive; ! = not confirmed by another sample.

Nc1ccc(CCN2CCN(c3cccc(C(F)(F)F)c3)CC2)cc1	D3 antag -109 (no result: D1 potentiator, D1 agonist, D1 antag)
COC(=O)C(O)(c1ccc(NC(=O)c2ccccc2)cc1)C(F)(F)F (stereo not drawn)	none
O=Cc1c(C(=O)O)n(Cc2ccc(Cl)cc2)c2ccccc12	D1 agonist 54
CCCS(=O)(=O)N1CCCC(C(=O)N2CCC3(CC2)OCCO3)C1 (stereo not drawn)	none
NC(Cc1cc(O)c(O)cc1O)C(=O)O (stereo not drawn)	none (no result: DRD3 agonist, D3 antag)
COC(=O)C(O)(c1ccc(NC(=O)c2cccs2)cc1)C(F)(F)F (stereo not drawn)	D3 antag -62
C[C@@H]1O[C@@H](O[C@@H]2C=C3CCC4C(CC[C@]5(C)[C@@H](c6ccc(=O)oc6)CC[C@]45O)[C@@]3(C)CC2)[C@H](O)[C@H](O)[C@H]1O (stereo partly drawn)	none
Cc1[nH]c2ccc(OC(F)(F)F)cc2c1CCNCc1cccc([N+](=O)[O-])c1	D3 antag -64
C[C@]12CC[C@H]3[C@@H](CCC4=CC(=O)CC[C@@]43C)[C@@H]1CC[C@@H]2OC(=O)CCc1ccccc1	none (no result: D1 potentiator, D1 agonist, D1 antag, D3 antag)
Cc1cc(O)c(CN2CCN(c3ccccc3)CC2)cc1C	D3 antag -65
CN[C@@H]1C[C@@H](c2ccc(Cl)c(Cl)c2)c2ccccc21	D1 antag -51 (no result: D3 antag)
O=c1[nH]c(=O)n(C2CCCCC2)c(O)c1/C=C/C=Nc1ccccc1	D1 agonist 175
O=C1CC(c2ccc(Br)cc2)c2c(c3ccccc3oc2=O)O1 (stereo not drawn)	DRD3 agonist 51 (no result: D3 antag)
O=C(CNS(=O)(=O)c1ccc(Br)s1)N1CCC2(CC1)OCCO2	D3 antag -55
NCCc1cc(O)c(O)cc1O	D3 antag -68! (no result: D1 potentiator, D1 agonist, D1 antag)
c1ccc2c(c1)CSc1ccccc1C2C1=NCCN1 (stereo not drawn)	none
CCc1ccc(CN2CCCC(C(=O)c3sccc3C)C2)o1 (stereo not drawn)	D3 antag -52
Cc1ccc(-n2c(O)c(/C=C/C=Nc3ccccc3)c(=O)[nH]c2=O)cc1	D1 agonist 50
CC(=NCCC(c1ccccc1)c1ccccc1)c1c(O)n(C)c(=O)n(C)c1=O	none
CCc1ccc2c(CN3CC=C(c4ccccc4)CC3)cc(=O)oc2c1	none
CCCCOCCCn1c(N)c(C(=O)OC(C)COC)c2nc3ccccc3nc21 (stereo not drawn)	none
Cc1ccc(Cn2nnnc2CN2CCC(n3nnc4cc(C(F)(F)F)ccc43)CC2)cc1	D1 antag -39
O=C1NC(=O)N(c2ccc3c(c2)OCO3)C(=O)/C1=C/c1ccc(N2CCCCC2)o1	none
COc1ccc2[nH]c(C)c(CCNCc3cccnc3)c2c1	D1 agonist 34
CCSc1nnc(NC(=O)c2cccn(Cc3ccc(Cl)cc3)c2=O)s1	D1 antag -35 (no result: D3 antag)
CCCCCCCCOC(=O)c1ccccc1C(=O)OCCCCCCCC	none (no result: D1 potentiator, D1 agonist, D1 antag, D3 antag)
Clc1ccc(C(Cn2ccnc2)OCc2csc3c(Cl)cccc23)c(Cl)c1 (stereo not drawn)	none
COC(=O)C1=C(c2ccc(Cl)c(C(F)(F)F)c2)C[C@@H]2CC[C@H]1N2C(=O)N1CCOCC1	none
CN1C(=O)C(=Cc2ccc(OCC(=O)Nc3ccccc3)cc2)C(=O)N(C)C1=O	D1 antag -34
CN(CCc1ccccc1)Cc1c[nH]c2ccccc12	D1 antag -66
Cn1c(O)c(C(=N)COc2ccccc2)c(=O)n(C)c1=O	DRD3 agonist 45 (no result: D1 potentiator, D1 agonist, D1 antag)
COc1ccc(Cl)cc1C(=O)C1CCCN(CCO)C1 (stereo not drawn)	D3 antag -50
CN1CCN(Cc2ccc3ccccc3c2)CC1	none
Clc1ccc(Cl)cc1	none (no result: D1 potentiator, D1 agonist, D1 antag, D3 antag)
CC(C)NC(C)Cc1ccc(I)cc1 (stereo not drawn)	D3 antag -89
COC(=O)C1=C(c2ccc(F)cc2OCc2ccccc2)C[C@@H]2CC[C@H]1N2C(=O)NCCOc1ccccc1	none
Oc1cc2c(cc1CN1CCN(c3ccccc3)CC1)CCC2	none
CC(C)(C)NC[C@H](O)c1ccc(O)cc1Cl	none (no result: D1 potentiator, D1 agonist, D1 antag, D3 antag)
CC1CN=C(Nc2ccc(F)c(Cl)c2)S1 (stereo not drawn)	D1 antag -33, D3 antag inconclusive
CC1CCC(C(C)C)C(OC(=O)c2ccccc2N)C1 (stereo not drawn)	none (no result: D1 potentiator, D1 agonist, D1 antag, D3 antag)
COc1ccc(CN2CCCC(C(=O)c3ccccc3SC)C2)cc1O (stereo not drawn)	D3 antag -61
COc1ccc(CC(C)NCCC(c2ccccc2)c2ccccc2)cc1 (stereo not drawn)	D1 agonist 43, D3 antag inconclusive
C[C@@H](CO)NC(=O)[C@@H]1C=C2c3cccc4[nH]cc(c34)C[C@H]2N(C)C1	DRD3 agonist 38 (no result: D1 potentiator, D1 agonist, D1 antag, D3 antag)
CC(C)(O)C(Cl)(Cl)Cl	none (no result: D1 potentiator, D1 agonist, D1 antag, D3 antag)
COc1ccc(C(CNC(=O)c2ccc3c(c2)CCC3)N(C)C)cc1 (stereo not drawn)	D3 antag -81
Fc1ccc(C(OCCN2CCN(CCCc3ccccc3)CC2)c2ccc(F)cc2)cc1	none (no result: D1 potentiator, D1 agonist, D1 antag, D3 antag)
COc1ccccc1CCNCc1cc2c(cc1[N+](=O)[O-])OCO2	D3 antag -56
COC(=O)C1=C(c2ccc(F)cc2OCc2ccccc2)C[C@@H]2CC[C@H]1N2C(=O)NCCc1ccc(F)cc1	D1 antag -32
Cc1ccc(-n2c(/C=C/c3cc(Br)cs3)nc3ccccc3c2=O)cc1	none (no result: D3 antag)
Ic1ccccc1CN[C@@H]1C2CCN(CC2)[C@@H]1C(c1ccccc1)c1ccccc1	D1 agonist 84, D1 antag -31
CCOc1ccc2c3c1O[C@H]1[C@@H](O)C=C[C@H]4[C@@H](C2)N(C)CC[C@@]341	none (no result: D1 potentiator, D1 agonist, D1 antag, D3 antag)
CCCCNC(C)(C)[P+](=O)O	none (no result: D1 potentiator, D1 agonist, D1 antag, D3 antag)
COc1cccc(CN2CCN(c3ccc(F)cc3)CC2)c1OC	D3 antag inconclusive (no result: D1 potentiator, D1 agonist, D1 antag)
COc1ccc(-n2c(O)c(/C=C/C=Nc3ccccc3)c(=O)[nH]c2=O)cc1	D1 agonist 91
N#Cc1ccc(OCC(=O)N2CCN(Cc3ccc4c(c3)OCO4)CC2)cc1	none
CCN(CC)c1ccc(/C=C2\C(=O)NC(=S)N(C)C2=O)o1	D1 agonist 65, D3 antag inconclusive
CC(=O)c1ccc(-c2ccccc2)cc1	D1 antag -34
C[C@H](N)C(=O)c1ccccc1	none (no result: D1 potentiator, D1 agonist, D1 antag, D3 antag)
CCOc1cc(CNCCc2c[nH]c3ccccc23)cc(Cl)c1OCC	D3 antag -76
C#C[C@]1(O)C=C[C@H]2[C@@H]3CCC4=CC(=O)CC[C@@H]4[C@H]3CC[C@@]21CC	none (no result: D1 potentiator, D1 agonist, D1 antag, D3 antag)

From PubChem BioAssay
